Assay results published in PubChem BioAssay (Tox21).
Results filed as inconclusive are left out. Active and inactive are the calls of the source. Unless noted, calls come from the whole dose curve; as a rule, active = well fitted curve in the direction sought with a large enough effect in the repeat runs; inconclusive = weak or mixed curves; inactive = no such curve, though single readings can be large; an effect the other way counts as inactive or inconclusive.

Assays:
[1] = target: Aryl hydrocarbon receptor (Homo sapiens) (UniProt P35869); test: qHTS assay to identify small molecule that activate the aryl hydrocarbon receptor (AhR) signaling pathway (AID 743085);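 note: HG2L7.5c1 human HepG2 liver cells with stably integrated DRE-driven firefly reporter; series mostly up to about 70 µM; nearly all actives have a fitted effect of over 15% in size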
Aryl hydrocarbon receptor (Homo sapiens), sequence (P35869 whole entry, looked up): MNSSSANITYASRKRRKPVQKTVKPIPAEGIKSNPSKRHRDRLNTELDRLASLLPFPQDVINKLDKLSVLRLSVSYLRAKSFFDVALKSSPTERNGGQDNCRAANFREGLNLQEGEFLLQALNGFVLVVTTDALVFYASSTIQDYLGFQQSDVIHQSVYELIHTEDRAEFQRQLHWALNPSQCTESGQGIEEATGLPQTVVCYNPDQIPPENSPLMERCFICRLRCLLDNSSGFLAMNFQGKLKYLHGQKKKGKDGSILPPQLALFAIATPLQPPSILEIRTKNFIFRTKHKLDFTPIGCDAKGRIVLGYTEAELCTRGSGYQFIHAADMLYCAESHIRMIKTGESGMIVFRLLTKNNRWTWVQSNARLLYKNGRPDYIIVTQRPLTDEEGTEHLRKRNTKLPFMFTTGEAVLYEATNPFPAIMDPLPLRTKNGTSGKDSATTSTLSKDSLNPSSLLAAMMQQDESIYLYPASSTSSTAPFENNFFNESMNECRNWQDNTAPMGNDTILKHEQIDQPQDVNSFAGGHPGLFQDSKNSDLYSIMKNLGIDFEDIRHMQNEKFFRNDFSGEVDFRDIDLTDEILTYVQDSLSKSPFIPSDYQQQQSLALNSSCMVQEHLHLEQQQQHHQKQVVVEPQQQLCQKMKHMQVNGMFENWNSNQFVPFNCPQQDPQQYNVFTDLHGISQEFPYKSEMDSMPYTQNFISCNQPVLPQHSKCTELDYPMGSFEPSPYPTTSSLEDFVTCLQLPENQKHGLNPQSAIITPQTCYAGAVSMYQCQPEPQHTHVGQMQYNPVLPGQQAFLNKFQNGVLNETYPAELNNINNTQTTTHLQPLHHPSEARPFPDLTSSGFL
Method in brief: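 Luminescence read-out: ONE-Glo reagent, 30 min at room temperature, in HG2L7.5c1 HepG2 reporter cells treated 24 h at 37C. Viability was measured beforehand by CellTiter-Fluor fluorescence after 30 min at 37C.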

[2] = qHTS assay to identify small molecule that activate the aryl hydrocarbon receptor (AhR) signaling pathway - cell viability counter screen (AID 743086);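 note: HepG2 liver cells carrying the AhR DRE luciferase reporter; series mostly up to about 70 µM; nearly all actives have a fitted effect of over 45% in size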
Method in brief: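 Cytotoxicity counter screen: CellTiter-Fluor signal (30 min, 37 C) in 4000 HepG2 cells/well carrying the DRE-luciferase reporter, following 24 h compound exposure at 37 C.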

[3] = target: Peroxisome proliferator-activated receptor gamma (Homo sapiens) (UniProt P37231); test: qHTS assay to identify small molecule agonists of the peroxisome proliferator-activated receptor gamma (PPARg) signaling pathway (AID 743094; active = well fitted activation curve with a large enough effect in the signal ratio in the repeat runs, not every such curve was filed as active; the % refers to the signal ratio)
Peroxisome proliferator-activated receptor gamma (Homo sapiens), sequence (P37231 whole entry, looked up): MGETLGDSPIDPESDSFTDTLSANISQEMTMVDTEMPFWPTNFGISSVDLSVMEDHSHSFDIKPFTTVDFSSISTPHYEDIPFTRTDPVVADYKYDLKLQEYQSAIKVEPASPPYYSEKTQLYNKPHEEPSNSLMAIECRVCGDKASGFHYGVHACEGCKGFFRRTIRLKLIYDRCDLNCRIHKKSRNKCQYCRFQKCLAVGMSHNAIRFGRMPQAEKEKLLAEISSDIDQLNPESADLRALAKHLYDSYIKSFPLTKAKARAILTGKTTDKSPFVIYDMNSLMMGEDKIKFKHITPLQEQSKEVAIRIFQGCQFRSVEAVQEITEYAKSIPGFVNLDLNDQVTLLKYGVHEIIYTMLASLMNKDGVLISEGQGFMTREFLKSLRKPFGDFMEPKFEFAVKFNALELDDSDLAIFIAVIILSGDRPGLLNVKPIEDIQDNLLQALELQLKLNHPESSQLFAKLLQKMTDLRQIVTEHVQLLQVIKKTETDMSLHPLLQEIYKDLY
Method in brief: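 Fluorescence-based beta-lactamase readout in HEK293H PPARg UAS-bla cells after 17 h compound exposure (37C) and 1 h B/G FRET substrate incubation at room temperature.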

[4] = qHTS assay to identify small molecule antagonists of the peroxisome proliferator-activated receptor gamma (PPARg) signaling pathway - cell viability counter screen (AID 743194); note: nearly all actives have a fitted effect of over 55% in size
Method in brief: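 Viability was measured as CellTiter-Glo luminescence in GeneBLAzer PPARg UAS-bla HEK293H cells. These cells had been exposed 17 h at 37 C to compounds together with rosiglitazone at 50 nM final, with the beta-lactamase readout taken in the same wells.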

[5] = qHTS assay for small molecule agonists of the antioxidant response element (ARE) signaling pathway (AID 743202; active = well fitted activation curve with a large enough effect in the signal ratio in the repeat runs, not every such curve was filed as active; the % refers to the signal ratio)
Method in brief: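 After 16 hours of compound treatment at 37 C, HepG2 cells with a stably integrated ARE-driven beta-lactamase reporter were loaded 2 hours at room temperature with LiveBLAzer B/G FRET substrate and fluorescence intensity measured.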

[6] = qHTS assay for small molecule agonists of the antioxidant response element (ARE) signaling pathway - cell viability counter screen (AID 743203; calls by dose curve; note: nearly all actives have a fitted effect of over 55% in size)
Method in brief: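 Parallel cytotoxicity read-out for the ARE-bla screen: HepG2 reporter cells, 16 hrs with compounds, then CellTiter-Glo luminescence.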

[7] = qHTS assay for small molecule activators of the heat shock response signaling pathway - cell viability counter screen (AID 743209); note: nearly all actives have a fitted effect of over 50% in size
Method in brief: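 To flag cytotoxic compounds, HSE-bla HeLa cells plated at 1500 cells/well were dosed for 5 h at 37 C, followed by the reporter FRET read and then CellTiter-Glo, with luminescence recorded 30 min after reagent addition.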

[8] = qHTS assay for small molecule activators of the heat shock response signaling pathway (AID 743210; active = well fitted activation curve with a large enough effect in the signal ratio in the repeat runs, with a control signal flat, not every such curve was filed as active; the % refers to the signal ratio; note: series mostly up to about 63 µM)
Method in brief: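 Compound exposure lasted 5 h at 37 C in HeLa cells carrying a heat-shock-element-driven beta-lactamase reporter. Read-out: fluorescence intensity after 2.5 h room-temperature loading with LiveBLAzer B/G FRET substrate.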

[9] = qHTS assay to identify small molecule agonists of the peroxisome proliferator-activated receptor delta (PPARd) signaling pathway - cell viability counter screen (AID 743211); note: nearly all actives have a fitted effect of over 55% in size
Method in brief: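 Read-out: CellTiter-Glo luminescence, 30 min RT, measured in the same wells as the beta-lactamase reporter. Cells: GeneBLAzer PPAR delta UAS-bla HEK293H, 3000 cells/well, compound exposure 17 h at 37C.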

[10] = target: Peroxisome proliferator-activated receptor gamma (Homo sapiens) (UniProt P37231); test: qHTS assay to identify small molecule antagonists of the peroxisome proliferator-activated receptor gamma (PPARg) signaling pathway (AID 743191; calls by dose curve; note: series mostly up to about 63 µM; nearly all actives have a fitted effect of over 30% in size)
Method in brief: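 Beta-lactamase reporter under UAS control in HEK293H PPARg-bla cells; compound treatment 17 h at 37C. Read-out: fluorescence intensity after 1 h room-temperature incubation with LiveBLAzer B/G FRET substrate.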

Measured: Potency

CC(C)[C@H]1CC[C@@H](C)CC1=O
inactive: [1] | [2] | [3] | [4] | [5] | [6] | [7] | [8] | [9]

CC1OC1C1CCC2(C)OC2C1 (stereo not drawn)
inactive: [1] | [2] | [3] | [10] | [5] | [6] | [7] | [8] | [9]

CCOC(=O)COC(=O)c1ccccc1C(=O)OCC
inactive: [1] | [2] | [3] | [10] | [5] | [6] | [7] | [8] | [9]

Cc1ncc(COP(=O)(O)O)c(C=O)c1O
inactive: [1] | [2] | [3] | [10] | [4] | [6] | [9]

CC(=O)c1ccc2ccccc2c1
inactive: [1] | [2] | [3] | [10] | [4] | [6] | [7] | [9]

CCCCc1ccc2c(n1)[C@@H](c1ccc(OC)cc1C[C@H](C)C(=O)O)[C@H](C(=O)O)[C@H]2c1ccc2c(c1)OCO2
inactive: [1] | [2] | [3] | [10] | [5] | [6] | [7] | [9]

CC(=O)OCC(=O)[C@@]1(O)[C@H](C)C[C@H]2[C@@H]3CCC4=CC(=O)C=C[C@]4(C)[C@@]3(F)[C@@H](O)C[C@@]21C
inactive: [1] | [2] | [3] | [4] | [5] | [6] | [7] | [8] | [9]

C=CCOCC(O)CO (stereo not drawn)
inactive: [1] | [2] | [3] | [10] | [5] | [6] | [7] | [9]

Cc1ccc(C(=O)Nc2ccc(S(=O)(=O)O)c3cc(S(=O)(=O)O)cc(S(=O)(=O)O)c23)cc1NC(=O)c1cccc(NC(=O)Nc2cccc(C(=O)Nc3cc(C(=O)Nc4ccc(S(=O)(=O)O)c5cc(S(=O)(=O)O)cc(S(=O)(=O)O)c45)ccc3C)c2)c1
inactive: [1] | [2] | [3] | [10] | [5] | [6] | [7] | [8] | [9]

CCCCCCC#CC(=O)OC
inactive: [1] | [2] | [3] | [10] | [4] | [7] | [8] | [9]

CC1(C)OC[C@@H](COC(=O)CCc2ccc(OC[C@@H](O)CNCCNC(=O)N3CCOCC3)cc2)O1
inactive: [1] | [2] | [3] | [10] | [6] | [7] | [9]

CO[C@@]1(NC(=O)C(C(=O)O)c2ccc(O)cc2)C(=O)N2C(C(=O)O)=C(CSc3nnnn3C)CO[C@@H]21 (stereo partly drawn)
inactive: [1] | [2] | [3] | [4] | [5] | [6] | [7] | [8] | [9]

C[N+]1(CC2COC(c3ccccc3)(c3ccccc3)O2)CCCCC1 (stereo not drawn)
inactive: [1] | [2] | [5] | [6] | [9]

CC1(C)[C@@H]2CC[C@@]1(C)[C@H](O)C2
inactive: [1] | [2] | [4] | [5] | [6] | [7] | [9]

CC(C)(CCC(=O)O)C(=O)O
inactive: [1] | [2] | [3] | [4] | [6] | [8] | [9]

CCCCCCCC1CCCC1=O (stereo not drawn)
inactive: [1] | [3] | [10] | [4] | [5] | [6] | [7] | [9]

NO
inactive: [1] | [2] | [4] | [5] | [6] | [7] | [9]

CCOC(=O)CCC(=O)OCC
inactive: [1] | [3] | [10] | [4] | [5] | [6] | [7] | [9]

CC(=O)N1C[C@H](O)C[C@H]1C(=O)O
inactive: [1] | [2] | [4] | [5] | [6] | [7] | [8] | [9]

CCCCCC(C)N (stereo not drawn)
inactive: [1] | [3] | [10] | [4] | [5] | [6] | [7] | [8] | [9]

CCCO[Si](OCCC)(OCCC)OCCC
inactive: [1] | [2] | [3] | [7] | [8] | [9]

CC(N)C12CC3CC(CC(C3)C1)C2 (stereo not drawn)
inactive: [1] | [3] | [10] | [4] | [5] | [6] | [7] | [8] | [9]

C=C(C)C(=O)OCCOCCOCCOCCOC(=O)C(=C)C
inactive: [1] | [2] | [6] | [7] | [8] | [9]

O=C(O)Cc1csc(-c2ccc(Cl)cc2)n1
inactive: [1] | [2] | [10] | [4] | [5] | [6] | [7] | [8] | [9]

O=C1CCCCCCCCCCCCCCO1
inactive: [1] | [2] | [3] | [4] | [6] | [7] | [8] | [9]

CC1CCC(CO)CC1 (stereo not drawn)
inactive: [1] | [2] | [4] | [5] | [6] | [7] | [8] | [9]

CC[N+](C)(CC)CCOC(=O)C1c2ccccc2Oc2ccccc21
inactive: [1] | [3] | [10] | [4] | [5] | [6] | [7] | [9]
